Measured values as given in PubChem BioAssay AID651593 (National Center for Advancing Translational Sciences (NCATS), 2012).
About 860 (78%) of roughly 1,100 compounds were called active. Inconclusive results (about 19%) are left out. Calls come from the whole dose curve; as a rule, active = well fitted activation curve with a large enough effect; inconclusive = small, poorly fitted or top-dose-only effect; inactive = flat fitted curve, though single readings scatter. The set was probably picked from earlier hits. The list shows a part of the results.

Experiment: qHTS of Nrf2 Activators: Hit Validation in Primary Assay; note: nearly all actives have a fitted effect of over 70% in size
Conditions: Nrf2/ARE reporter cell assay; Potency: activation; series mostly up to 46.1 µM
Summary of the method: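 AREc32 cells stably carrying an ARE-driven firefly luciferase, plated overnight, then exposed 24 h at 37 °C to compounds at several concentrations. ARE activation read as luminescence with Steady-Glo after 30 min at room temperature.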
Potency is the fitted concentration of half-maximal effect.

Structure (SMILES) | Potency
c1coc(CNc2ncnc3c2oc2ccccc23)c1 | 3.66 µM (active)
CCn1ncc(Br)c1C(=O)Nc1cc([N+](=O)[O-])ccc1C | 2.91 µM (active)
O=[N+]([O-])c1ccc(Cl)cc1C=NNc1ccccn1 | 3.26 µM (active)
O=C1c2cccc3cccc(c23)C(=O)N1CCCN(C(=O)c1cccs1)c1cccc(F)c1 | 2.31 µM (active)
CCOc1cc(/C=C/c2ccc3cccc([N+](=O)[O-])c3n2)cc(Cl)c1O | 0.517 µM (active)
COC(=O)c1cc(S(=O)(=O)C(C)C)c(S(C)=O)s1 (stereo unspecified) | 20.6 µM (active)
Cc1ccc([N+](=O)[O-])cc1NC(=S)NC(=O)c1ccco1 | 4.11 µM (active)
O=C(Oc1cccc(-c2cnc3ccccc3n2)c1)c1ccco1 | 3.26 µM (active)
c1ccc2c(-c3nc4ncccc4o3)cccc2c1 | 6.51 µM (active)
CCc1nnc(NC(=O)/C=C/c2ccco2)s1 | 6.51 µM (active)
O=C(CSc1nnc(-c2cccnc2)o1)c1cc2ccccc2oc1=O | 18.4 µM (active)
O=C(Nc1cc(Br)ccc1O)c1cnn2c(C(F)F)cc(C3CC3)nc12 | 3.26 µM (active)
Fc1cccc(Cc2c(-c3ccco3)nc3c4ccccc4ccn23)c1 | 2.91 µM (active)
O=[N+]([O-])c1cccc(N2Cc3ccccc3C2)c1 | 20.6 µM (active)
O=C(Nc1cnc2ccccc2c1)c1ccco1 | 2.91 µM (active)
COCCN(C(=O)COC(=O)/C=C/c1ccccc1Cl)c1c(N)n(Cc2ccccc2)c(=O)[nH]c1=O | 11.6 µM (active)

Structure (SMILES) | Potency
COC(=O)C(=C/C=C/c1ccco1)C(=O)OC | 9.2 µM (active)
COc1cc(/C=N/Nc2nc3ccccc3s2)ccc1OC(=O)c1ccccc1F | 4.61 µM (active)
Cc1cc(C)c(C#N)c(SCC(=O)c2ccccc2)n1 | 14.6 µM (active)
Oc1ccccc1-c1csc(-c2ccccc2)n1 | 7.31 µM (active)
O=C(Nc1nnc(-c2cccs2)s1)c1cccc(F)c1 | 2.31 µM (active)
Cn1c(NC(=O)/C=C/c2ccccc2)cc(=O)n(C)c1=O | 20.6 µM (active)
Cc1ccc(C(=O)/C=C/c2ccc(-c3ccccc3[N+](=O)[O-])o2)cc1 | 2.06 µM (active)
Fc1ccc2nc(Nc3nc4c(F)cc(F)cc4s3)sc2c1 | 2.31 µM (active)
FC(F)(F)c1cc(-c2cccs2)nc(NCc2ccco2)n1 | 4.61 µM (active)
N#Cc1cnc2cc(-c3ccccc3)nn2c1N | 6.51 µM (active)
CCCn1c(-c2cccs2)nc2nc3ccccc3nc21 | 1.84 µM (active)
C=CCc1cccc(C=Nc2cc(Br)ccc2O)c1O | 3.26 µM (active)
COc1ccccc1C=Cc1ccnc2ccccc12 | 2.06 µM (active)
O=C(Nc1cc(-c2nc3ncccc3o2)ccc1Cl)c1ccco1 | 3.66 µM (active)
Cc1ccc(CNC(=O)c2sccc2-n2cccc2)cc1 | 5.17 µM (active)
